Sm TGR inh = S. mansoni TGR enzyme inhibition. AID 485364. Q962Y6. Potency, µM (series often up to 114 µM), most hits filed as inhibitors. purified TGR, DTNB reduction, TNB absorbance 405 nm. hit rate 3% among 360,000; note: nearly all actives have a fitted effect of over 60% in size
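First, TGR (20 nM dispensed) and NADPH were mixed with compound. Second, a 15 min room-temperature incubation followed. Third, further NADPH and then DTNB were added to start the reaction. Finally, TNB absorbance was monitored kinetically.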
Shiga inhibitor = inhibitors of Shiga toxin in Vero cells. Vero cells, Shiga toxin protein synthesis inhibition reporter. hit rate 9.2% among 290,000. inhibition, % at 38.7 µM; in the data active = inhibition mostly above about 28%, no sharp cut-off; inactive = mostly below about 43%
LmPK inh = LmPK (Leishmania mexicana) enzyme inhibition; Q27686; hit rate 0.37% among 290,000; AID 1721; Potency, µM (doses to about 57.5 µM), most hits filed as inhibitors; purified LmPK, Kinase-Glo ATP luminescence, 1 h
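Purified LmPK (0.1 nM) with 0.5 mM PEP and 0.1 mM ADP in imidazole buffer pH 7.2 with MgCl2/KCl, 1 h at room temperature. ATP formed was read by luciferase luminescence and normalized to no-enzyme and uninhibited controls.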
TbPYK inhibitor = T. brucei pyruvate kinase inhibition. TbPYK enzyme, Kinase-Glo Plus ATP luminescence, 45 min. Potency, µM (doses to about 76.8 µM), hits mostly inhibitors. hit rate 0.12% among 410,000. AID 624173; note: nearly all actives have a fitted effect of over 50% in size
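Readout: single end-point luminescence (Kinase-Glo Plus, 10 min). Reaction conditions were TbPYK/substrate plus 130 uM ADP, 45 min at RT, pH 7.2 TEA buffer. No-enzyme wells served as controls, and data were normalized before concentration-response fitting.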
CHX counter = affects cycloheximide protein synthesis inhibition readout, counter-screen. hit rate 12% among 300,000. max response, %. cell reporter, cycloheximide protein synthesis inhibition counterscreen. AID 2314; in the data active = max response mostly above about 13%, no sharp cut-off; inactive = mostly below about 14%; note: read at 38.3 µM for the half of the compounds with a filed dose
Giardia FBPA inh = blocks Giardia fructose-bisphosphate aldolase activity; A8B2U2; purified Giardia FBPA; Potency, µM (highest dose often 59.6 µM), usual class: inhibitors; hit rate 0.71% among 290,000; AID 2451; note: nearly all actives have a fitted effect of over 55% in size
Target sequence (A8B2U2 whole entry, looked up): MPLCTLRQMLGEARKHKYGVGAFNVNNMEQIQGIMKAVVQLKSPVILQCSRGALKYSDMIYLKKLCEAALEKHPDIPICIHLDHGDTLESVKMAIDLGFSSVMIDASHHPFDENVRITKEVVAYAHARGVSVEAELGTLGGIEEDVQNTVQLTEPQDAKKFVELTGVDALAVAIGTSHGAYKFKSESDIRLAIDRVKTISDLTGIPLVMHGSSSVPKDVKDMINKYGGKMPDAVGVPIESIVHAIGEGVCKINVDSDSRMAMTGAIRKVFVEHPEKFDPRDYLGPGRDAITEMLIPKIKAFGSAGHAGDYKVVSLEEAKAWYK
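40 nM FBPA preincubated 10 min at RT with compound (up to 57.5 uM final), then substrate plus GAPDH/TPI/NAD/arsenate coupling and diaphorase/resazurin added. Fluorescence read after 20 min at RT, 525/598 nm.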
A number is an active result; - = inactive; ? = inconclusive; . = not tested or not shown; [ ] = remark or other dose. This is one part of a sample in which hits are shown more often than they occur. Unless noted, calls come from the whole dose curve; as a rule, active = well fitted curve in the direction sought with a large enough effect; inconclusive = small, poorly fitted or top-dose-only effect, or another doubt; inactive = no such curve, though single readings can be large; an effect the other way counts as inactive or inconclusive.

SMILES	Sm TGR inh	Shiga inhibitor	LmPK inh	TbPYK inhibitor	CHX counter	Giardia FBPA inh
O=C(c1ccc(S(=O)(=O)Cc2ccccc2Cl)c([N+](=O)[O-])c1)N1CCN(c2ccccn2)CC1	7.94µM	-	-	-	-	-
CC(=O)NC12CC3CC(C1)CC(C(=O)OCC(=O)NC(=O)c1cccn1C)(C3)C2	-	-	-	-	20	-
c1ccc(-n2ncc3c(NCCN4CCCCC4)ncnc32)cc1	50.1µM	65.7	-	-	52.0	-
Cc1onc(-c2c(Cl)cccc2Cl)c1NC(=O)NNc1ccccn1	-	-	-	-	29	-
CN(C)c1ccc(CNc2nc(-c3ccccc3)nn2S(C)(=O)=O)cc1	-	-	-	-	-	-
Cc1[nH]nc(C(=O)NN=Cc2ccccc2Cl)c1N=NN(C)C	.	.	.	-	.	.
COC(=O)c1ccc(C2CC(=O)NC3=C2C(=O)CCC3)cc1 (centres undefined)	-	-	-	-	-	-
CCc1ccc(C(=O)COC(=O)[C@@H](NC(N)=O)[C@@H](C)CC)cc1	-	77	-	-	22	-
COC(=O)c1c(-c2ccc(F)cc2)csc1NC(=O)C1CCCO1 (centres undefined)	-	-	-	-	26	-
O=C(/C=C/c1cccs1)c1ccc(NC(=O)c2ccccc2F)cc1	-	40	-	-	25	-
Cc1cc(C(=O)N/N=C/c2c3ccccc3cc3ccccc23)n[nH]1	-	-	-	-	-	-
COc1ccc(OC)c(/C=N\NC(=O)c2ccc(COc3ccc(C)cc3[N+](=O)[O-])o2)c1	.	.	.	-	.	.
CC[C@@H](C)C(N)C(=O)O (some centres undefined)	.	-	.	-	-	-
C=CCn1c(C(O)c2ccccc2)nc2ccccc21 (centres undefined)	-	.	-	-	16	-
O=c1c2ccccc2nc(-c2ccccc2)n1Cc1ccccc1	-	83	-	-	-	-
CCOC(=O)c1ccc(NCc2nc3ccccc3n2C)cc1	-	-	?	-	32	-
COc1ccc2cc(C(=O)N/N=C/c3sc4ccccc4c3O)ccc2c1	-	111	-	-	52	?
CCOc1ccc(CNCc2c(C(=O)O)n(Cc3ccc(OC)cc3)c3ccccc23)cc1	-	.	.	-	.	.
Cc1ccc2oc(=O)c3cnn(CC(=O)Nc4cccc(C(F)(F)F)c4)c3c2c1	-	.	.	-	.	.
CCc1ccc(CNC(=O)Cc2ccc(NC(=O)C3=C(C)OCCS3)cc2)cc1	-	57	-	-	36	-
CC1CCN(CC(=O)Nc2ccc(S(=O)(=O)N3C(C)CCCC3C)cc2)CC1 (centres undefined)	-	-	-	-	-	-
Cc1csc(CN(C)C(=O)CC2C(=O)NCCN2Cc2ccc(-c3ccccc3)cc2)n1 (centres undefined)	-	-	-	-	-	-
OC1C2COC(O2)[C@H](O)C1O (some centres undefined)	.	.	.	.	.	-
COc1ccc(-n2nc3c(c2NC(=O)c2ccco2)CS(=O)(=O)C3)cc1	44.7µM	-	-	-	-	-
Cc1nn(-c2ccccc2)c(Cl)c1CN(C(=O)CCl)c1ccc(Cl)cc1	2µM	-	-	-	-	-
SMILES	Sm TGR inh	Shiga inhibitor	LmPK inh	TbPYK inhibitor	CHX counter	Giardia FBPA inh
Cc1cccc(C(=O)NNc2ncnc3c2cnn3-c2ccc(C)c(Cl)c2)c1	-	.	.	-	.	.
CCc1nn(CC(=O)N2CCC(C)CC2)c(=O)c2cc3occc3n12	-	.	.	-	.	.
Cc1cc(C)cc(NC(=O)c2ccc(CSc3nnc(C)s3)cc2)c1	-	80	-	-	29	-
N/C(=N\OC(=O)Cc1ccccc1[N+](=O)[O-])c1cccnc1	.	-	-	-	-	-
Cc1c(NCc2cc(Cl)cc(Cl)c2O)c(=O)n(-c2ccccc2)n1C	-	-	-	-	-	-
Nc1cc(Cl)nc(N/N=C/c2ccccc2[N+](=O)[O-])n1	-	87	-	-	47	-
C#CCOc1ccc(C2C(C(=O)OC)=C(C)NC3=C2C(=O)c2ccccc23)cc1OCC (centres undefined)	-	.	.	-	.	.
CCCCc1nc2c(c3c1C[C@H](C)OC3)CN(S(=O)(=O)c1c(C)noc1C)CC2	.	.	-[11.5 µM]	.	.	-[12.9 µM]
O=C(NCc1cccnc1)NC1CCCCC1	-	-	-	-	-	-
COc1ccc(-c2cc(C(=O)NC(C)C)no2)cc1	-	58.5	-	-	-	-
Oc1c(Br)cc(Br)cc1-c1nc2ccccc2s1	45µM	.	.	-	.	.
Cc1ccc(-c2ccc(CCC(=O)O)n2CC2CCCO2)cc1 (centres undefined)	?	-	-	-	14	-
CCc1ccc(-c2csc(-c3c[nH]c4ccccc34)n2)cc1	-	38	-	-	62	-
CC(C)=C(C#N)c1nc2ccccc2s1	-	-	-	-	-	-
CCOc1ccc(CCNC(=O)CCS(=O)(=O)c2ccc(C)cc2)cc1OCC	32µM	-	-	-	-	-
Cn1nc(C(C)(C)C)cc1C(=O)N1CCCC(C)(C(=O)NS(=O)(=O)C2CC2)C1 (centres undefined)	.	.	.	-	.	.
O=C(NCc1ccc2c(c1)OCO2)c1cccc(C(=O)NCc2ccc3c(c2)OCO3)c1	-	-	-	-	-	-
C[C@@H]1OC(Oc2ccccc2-c2cc(=O)c3c(O)cc(O)c([C@@H]4O[C@H](CO)[C@@H](O)[C@H](O)[C@H]4O)c3o2)[C@H](O)[C@H](O)[C@H]1O (some centres undefined)	.	-	.	.	-	-
Cc1ccc(/C=C2/C(=O)C3(C)CCC2C3(C)C)cc1 (centres undefined)	.	.	.	-	.	.
CCn1c(-c2ccc(N)cc2)nc2ccccc21	-	-	-	-	-	-
COc1ccccc1N1CCN(/N=C\c2sccc2C)CC1	-	99	-	-	-	-
CCC(C)NC(=O)c1ccc2c(c1)N(Cc1ccccc1)C(=O)c1ccccc1S2(=O)=O (centres undefined)	-	.	.	-	.	.
O=C(O)C1CCC(NSc2ccccc2[N+](=O)[O-])CC1 (centres undefined)	?	-	-	-	-	-
Oc1ccc(/C=N/Nc2nn3cnnc3c3ccccc23)cc1	-	-	14µM	-	-	-
CCOC(=O)c1ccc(NC(=O)c2ccc(NC(=O)c3ccccc3)cc2)cc1	-	-	-	-	-	-
SMILES	Sm TGR inh	Shiga inhibitor	LmPK inh	TbPYK inhibitor	CHX counter	Giardia FBPA inh
c1ccc2sc(Nc3nc4cc5c(cc4s3)OCO5)nc2c1	?	117	-	-	119	-
Clc1c(-c2ccccc2)nc2ccccn12	-	-	-	-	21	-
Cc1ccc2c(c1)c1ncnc(N3CCN(c4ccccc4)CC3)c1n2C	-	-	-	-	-	-
COc1ccc(NC(=O)Nc2ccc(C(C)C)cc2)cc1	-	58	-	-	19	-
COCc1nc2sc3c(c2c(=O)[nH]1)CCCC3	-	-	-	-	17	-
CCN(CC)C(=O)c1sc2c(c1C)c(=O)n(-c1ccccc1)c(=O)n2CC(=O)N(CC)c1cccc(C)c1	-	.	.	-	.	.
CC(=O)Nc1ccc(-c2nc3cc(Cl)ccc3o2)cc1	-	109.3	-	-	52.4	-
Cc1cc(C(=O)CSc2ncccn2)c(C)n1Cc1ccco1	?	79	-	-	46	-
